Test results reported in PubChem BioAssay AID1159580 (chemical genetic matrix, 2015).
In all, about 5,500 compounds went through this assay and about 2,000 (36%) were called active. About 18% were inconclusive and are not listed. Rule as the data show it: active = normalized growth mostly below about 0.91 (no sharp cut-off); inconclusive = no clear call, values can overlap the other calls; inactive = mostly above about 0.92. The list shows a part of the results.

Experiment: chemical genetic growth profiling, strain panel (AID 1159580);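 also: tested at 20 µM; growth read once vehicle control cultures reached saturation at 30 °C; 1 = growth at the plate median or of vehicle wells; lower values mean less growth of the strain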
Details: S. cerevisiae deletion strains, growth OD

Measured: normalized growth

OC[C@H]1O[C@H](OCCCc2ccc(O)cc2)[C@H](O)[C@@H](O)[C@@H]1O
inactive: locus YHR030C, strain SLT2, hits give low values 0.97 | locus YHR079C, strain IRE1, hits give low values 0.993 | locus YJL095W, strain BCK1, hits give low values 1 | locus YJR066W, strain TOR1, hits give low values 0.93 | locus YLR113W, strain HOG1, hits give low values 0.979 | locus YNL183C, strain NPR1, hits give low values 0.933 | locus YOR231W, strain MKK1, hits give low values 0.975 | locus YPL256C, strain CLN2, hits give low values 0.968
